Tests used:
Test in all cases: log2 ratio of Biotin-Ahx-Ub-VS probe labelling (fragment/DMSO); higher = less target engagement (more negative = stronger competition), active = hit call of the paper (q ≤ 0.05, log2 ratio ≤ -1)
Settings in all cases: compound concentration: 200 uM; treatment time: 3 h
USP19 = biological target: T1, USP19 (UniProt O94966)
T1 sequence (whole entry): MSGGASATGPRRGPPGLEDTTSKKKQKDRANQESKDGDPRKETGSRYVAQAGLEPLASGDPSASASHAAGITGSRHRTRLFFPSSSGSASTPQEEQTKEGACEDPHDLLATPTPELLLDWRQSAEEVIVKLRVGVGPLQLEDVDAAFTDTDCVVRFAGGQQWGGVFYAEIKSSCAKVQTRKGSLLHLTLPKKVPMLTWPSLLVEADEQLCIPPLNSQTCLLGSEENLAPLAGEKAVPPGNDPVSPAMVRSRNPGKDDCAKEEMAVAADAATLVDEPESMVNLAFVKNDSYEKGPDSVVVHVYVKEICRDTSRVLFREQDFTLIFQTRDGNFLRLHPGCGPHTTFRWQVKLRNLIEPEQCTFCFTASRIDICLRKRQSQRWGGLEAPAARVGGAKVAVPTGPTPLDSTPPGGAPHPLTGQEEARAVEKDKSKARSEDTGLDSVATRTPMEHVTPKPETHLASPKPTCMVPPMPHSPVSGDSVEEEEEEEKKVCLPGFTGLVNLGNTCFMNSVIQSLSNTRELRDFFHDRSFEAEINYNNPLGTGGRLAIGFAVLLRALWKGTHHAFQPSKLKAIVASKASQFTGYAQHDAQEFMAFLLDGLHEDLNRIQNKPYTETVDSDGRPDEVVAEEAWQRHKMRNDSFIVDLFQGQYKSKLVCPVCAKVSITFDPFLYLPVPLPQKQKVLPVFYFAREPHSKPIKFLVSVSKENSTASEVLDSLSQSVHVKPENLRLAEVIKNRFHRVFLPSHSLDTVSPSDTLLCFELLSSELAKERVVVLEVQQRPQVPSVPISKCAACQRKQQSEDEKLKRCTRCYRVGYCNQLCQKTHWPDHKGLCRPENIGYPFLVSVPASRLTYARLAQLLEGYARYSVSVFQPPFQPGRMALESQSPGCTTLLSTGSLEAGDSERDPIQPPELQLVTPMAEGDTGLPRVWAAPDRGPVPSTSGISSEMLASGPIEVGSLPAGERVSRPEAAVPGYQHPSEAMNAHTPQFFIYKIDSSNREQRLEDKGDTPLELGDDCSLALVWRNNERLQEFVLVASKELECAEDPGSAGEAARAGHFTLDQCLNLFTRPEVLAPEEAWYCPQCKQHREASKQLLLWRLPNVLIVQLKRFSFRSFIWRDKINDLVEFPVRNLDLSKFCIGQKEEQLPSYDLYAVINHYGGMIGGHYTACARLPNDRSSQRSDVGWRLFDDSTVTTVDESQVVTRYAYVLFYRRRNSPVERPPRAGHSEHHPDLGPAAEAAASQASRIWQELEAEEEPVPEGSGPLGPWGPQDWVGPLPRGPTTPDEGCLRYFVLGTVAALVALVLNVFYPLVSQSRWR
Method in brief: (§1)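 Each value is an average log2 ratio of fragment to vehicle, tested by unpaired t-test. The underlying Spectronaut label-free quantities were global-median-normalised, and only proteins with ≥2 unique peptides were included. Triplicate HEK293T lysate samples (495 µg) were exposed to fragment at 200 µM or vehicle for 3 h, then to Biotin-Ahx-Ub-VS at 0.5 µM final for 1 h, before NeutrAvidin enrichment of labelled DUBs, LysC and trypsin digestion, and diaPASEF LC-MS/MS.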

USP24 = USP24 (UniProt Q9UPU5)
Method in brief: as §1

USP25 = biological target: T2, USP25 (UniProt Q9UHP3)
T2 sequence (whole entry): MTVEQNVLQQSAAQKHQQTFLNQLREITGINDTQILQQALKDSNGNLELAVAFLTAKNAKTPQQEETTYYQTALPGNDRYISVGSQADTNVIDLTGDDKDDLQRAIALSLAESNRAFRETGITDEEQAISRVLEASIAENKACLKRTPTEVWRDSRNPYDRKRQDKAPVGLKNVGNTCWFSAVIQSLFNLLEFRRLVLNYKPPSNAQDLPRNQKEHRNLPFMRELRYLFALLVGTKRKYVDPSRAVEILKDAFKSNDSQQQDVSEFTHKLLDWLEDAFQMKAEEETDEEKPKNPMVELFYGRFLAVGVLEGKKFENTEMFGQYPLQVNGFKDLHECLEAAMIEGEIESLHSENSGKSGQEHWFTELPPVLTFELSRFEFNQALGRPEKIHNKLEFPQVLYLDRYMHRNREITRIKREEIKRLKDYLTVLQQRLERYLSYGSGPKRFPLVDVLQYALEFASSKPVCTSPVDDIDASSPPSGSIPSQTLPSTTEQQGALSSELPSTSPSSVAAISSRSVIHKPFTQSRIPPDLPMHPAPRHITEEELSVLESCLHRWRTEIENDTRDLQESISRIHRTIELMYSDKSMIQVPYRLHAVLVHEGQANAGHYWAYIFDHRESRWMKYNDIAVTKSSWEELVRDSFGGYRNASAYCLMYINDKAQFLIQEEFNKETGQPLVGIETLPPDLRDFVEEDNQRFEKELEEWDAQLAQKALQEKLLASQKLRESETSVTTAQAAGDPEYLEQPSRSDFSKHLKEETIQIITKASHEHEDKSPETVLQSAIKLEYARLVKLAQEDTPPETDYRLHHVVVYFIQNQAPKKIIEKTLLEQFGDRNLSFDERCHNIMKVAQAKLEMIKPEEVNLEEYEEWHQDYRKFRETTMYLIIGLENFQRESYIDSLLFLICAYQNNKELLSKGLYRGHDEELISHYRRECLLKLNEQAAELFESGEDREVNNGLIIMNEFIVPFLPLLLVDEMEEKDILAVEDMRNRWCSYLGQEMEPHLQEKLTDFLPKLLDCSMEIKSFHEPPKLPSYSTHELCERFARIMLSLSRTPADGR
Method in brief: as §1

USP28 = biological target: T3, USP28 (UniProt Q96RU2)
T3 sequence (whole entry): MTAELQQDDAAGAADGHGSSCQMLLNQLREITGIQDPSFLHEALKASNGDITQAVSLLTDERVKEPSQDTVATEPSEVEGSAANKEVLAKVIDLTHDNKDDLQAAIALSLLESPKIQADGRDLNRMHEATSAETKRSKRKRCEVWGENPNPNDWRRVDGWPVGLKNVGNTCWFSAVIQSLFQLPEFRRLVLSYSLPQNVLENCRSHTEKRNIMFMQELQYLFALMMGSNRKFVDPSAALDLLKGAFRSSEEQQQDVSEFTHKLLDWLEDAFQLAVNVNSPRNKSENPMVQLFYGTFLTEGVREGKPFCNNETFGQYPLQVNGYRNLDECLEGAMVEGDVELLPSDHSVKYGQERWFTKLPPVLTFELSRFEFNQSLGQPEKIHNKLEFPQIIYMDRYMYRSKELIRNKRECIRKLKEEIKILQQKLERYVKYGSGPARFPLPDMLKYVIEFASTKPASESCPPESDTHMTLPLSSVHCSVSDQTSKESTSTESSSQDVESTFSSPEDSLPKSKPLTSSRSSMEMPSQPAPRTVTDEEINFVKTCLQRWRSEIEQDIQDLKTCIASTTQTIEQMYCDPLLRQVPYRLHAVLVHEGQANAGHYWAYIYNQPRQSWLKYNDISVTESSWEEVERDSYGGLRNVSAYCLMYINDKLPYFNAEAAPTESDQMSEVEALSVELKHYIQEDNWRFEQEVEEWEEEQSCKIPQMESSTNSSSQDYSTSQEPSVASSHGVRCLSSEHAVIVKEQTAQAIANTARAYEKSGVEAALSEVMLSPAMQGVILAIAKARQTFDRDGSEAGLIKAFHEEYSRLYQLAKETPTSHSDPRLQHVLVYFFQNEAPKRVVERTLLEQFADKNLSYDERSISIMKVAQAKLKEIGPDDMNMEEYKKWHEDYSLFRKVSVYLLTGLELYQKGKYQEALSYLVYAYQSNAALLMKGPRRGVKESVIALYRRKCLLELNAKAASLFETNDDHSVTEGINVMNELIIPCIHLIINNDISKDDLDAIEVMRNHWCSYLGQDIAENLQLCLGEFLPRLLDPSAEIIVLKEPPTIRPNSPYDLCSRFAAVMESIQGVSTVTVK
Method in brief: as §1

Measured: log2 ratio of Biotin-Ahx-Ub-VS probe labelling

Chain of USP24 (Q9UPU5 whole entry): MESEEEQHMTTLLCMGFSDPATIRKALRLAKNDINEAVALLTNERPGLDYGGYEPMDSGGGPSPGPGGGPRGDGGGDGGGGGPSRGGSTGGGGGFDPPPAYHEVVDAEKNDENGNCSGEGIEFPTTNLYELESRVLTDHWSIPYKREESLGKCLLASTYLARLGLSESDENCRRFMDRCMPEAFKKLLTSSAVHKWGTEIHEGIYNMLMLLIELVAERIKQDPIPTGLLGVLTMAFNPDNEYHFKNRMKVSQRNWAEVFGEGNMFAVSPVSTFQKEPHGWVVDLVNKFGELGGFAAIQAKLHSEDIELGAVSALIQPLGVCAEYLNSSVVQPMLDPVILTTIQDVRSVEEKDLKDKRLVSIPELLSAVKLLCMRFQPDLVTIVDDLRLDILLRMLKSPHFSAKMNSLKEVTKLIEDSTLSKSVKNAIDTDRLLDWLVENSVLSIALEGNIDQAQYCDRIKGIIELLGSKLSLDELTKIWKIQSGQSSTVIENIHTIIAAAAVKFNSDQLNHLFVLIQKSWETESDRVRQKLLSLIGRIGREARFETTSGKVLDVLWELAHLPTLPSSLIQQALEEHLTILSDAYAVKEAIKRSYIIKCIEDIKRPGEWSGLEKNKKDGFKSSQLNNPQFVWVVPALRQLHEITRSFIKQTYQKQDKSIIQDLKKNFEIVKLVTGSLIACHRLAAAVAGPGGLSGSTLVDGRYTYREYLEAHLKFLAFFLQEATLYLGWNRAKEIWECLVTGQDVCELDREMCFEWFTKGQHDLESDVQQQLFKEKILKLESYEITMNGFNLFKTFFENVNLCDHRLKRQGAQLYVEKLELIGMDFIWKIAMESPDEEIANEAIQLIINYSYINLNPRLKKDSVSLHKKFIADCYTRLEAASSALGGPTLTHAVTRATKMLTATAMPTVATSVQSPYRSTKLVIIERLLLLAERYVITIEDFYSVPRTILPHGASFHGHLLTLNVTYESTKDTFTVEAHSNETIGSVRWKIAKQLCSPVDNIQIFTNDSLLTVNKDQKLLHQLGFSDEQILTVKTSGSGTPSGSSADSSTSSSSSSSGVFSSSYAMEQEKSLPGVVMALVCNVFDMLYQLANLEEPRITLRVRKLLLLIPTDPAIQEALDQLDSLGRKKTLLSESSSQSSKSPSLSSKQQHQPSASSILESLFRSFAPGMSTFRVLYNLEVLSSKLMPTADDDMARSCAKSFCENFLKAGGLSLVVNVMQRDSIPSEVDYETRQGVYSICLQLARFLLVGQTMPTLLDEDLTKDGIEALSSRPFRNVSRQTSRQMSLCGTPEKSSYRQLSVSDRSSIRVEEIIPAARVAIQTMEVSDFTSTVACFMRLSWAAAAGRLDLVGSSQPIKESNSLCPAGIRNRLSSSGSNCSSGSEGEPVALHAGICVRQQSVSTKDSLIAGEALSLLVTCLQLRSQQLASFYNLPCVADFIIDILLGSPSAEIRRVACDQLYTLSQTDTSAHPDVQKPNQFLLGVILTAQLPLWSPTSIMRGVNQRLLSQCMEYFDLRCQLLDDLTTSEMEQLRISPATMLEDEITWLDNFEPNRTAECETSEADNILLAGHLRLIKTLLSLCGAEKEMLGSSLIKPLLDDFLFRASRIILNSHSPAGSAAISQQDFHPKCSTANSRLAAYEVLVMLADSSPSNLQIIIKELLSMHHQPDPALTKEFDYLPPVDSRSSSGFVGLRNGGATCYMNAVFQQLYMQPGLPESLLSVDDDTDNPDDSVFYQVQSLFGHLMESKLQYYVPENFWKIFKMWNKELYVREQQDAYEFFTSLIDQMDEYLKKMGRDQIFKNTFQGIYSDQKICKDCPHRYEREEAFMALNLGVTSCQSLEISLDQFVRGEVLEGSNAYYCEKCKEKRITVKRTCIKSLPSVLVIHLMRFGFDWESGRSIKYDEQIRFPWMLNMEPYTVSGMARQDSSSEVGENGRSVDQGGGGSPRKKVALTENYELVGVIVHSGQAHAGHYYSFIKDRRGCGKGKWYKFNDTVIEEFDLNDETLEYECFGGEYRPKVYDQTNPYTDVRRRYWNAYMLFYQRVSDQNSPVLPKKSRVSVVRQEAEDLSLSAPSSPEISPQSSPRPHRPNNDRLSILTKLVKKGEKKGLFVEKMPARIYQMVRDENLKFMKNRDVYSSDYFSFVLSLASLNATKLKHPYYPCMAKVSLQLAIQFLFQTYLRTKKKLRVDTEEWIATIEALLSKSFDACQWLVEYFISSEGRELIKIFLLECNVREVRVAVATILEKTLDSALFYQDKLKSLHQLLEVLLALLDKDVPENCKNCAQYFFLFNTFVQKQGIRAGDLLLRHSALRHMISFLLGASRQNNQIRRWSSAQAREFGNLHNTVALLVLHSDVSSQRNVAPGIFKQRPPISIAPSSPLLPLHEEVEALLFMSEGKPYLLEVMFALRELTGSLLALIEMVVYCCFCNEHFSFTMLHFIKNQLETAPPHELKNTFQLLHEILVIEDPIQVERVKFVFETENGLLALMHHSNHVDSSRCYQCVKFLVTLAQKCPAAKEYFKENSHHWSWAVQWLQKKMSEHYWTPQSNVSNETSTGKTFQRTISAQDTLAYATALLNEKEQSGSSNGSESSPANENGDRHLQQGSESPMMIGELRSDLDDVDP

O=C(CCl)N1CCC(O)(Cc2ccc(F)cc2)C1 (centres undefined)
inactive: USP19 -0.323 | USP24 -0.262 | USP25 -0.107 | USP28 -0.353

From the supplement of paper PMC11732987, “Enantioselective OTUD7B fragment discovery through chemoproteomics screening and high-throughput optimisation” (Communications Chemistry, 2025)
